PubChem BioAssay
Activity calls are given as the source filed them.

What was measured:
[1] = tested on: XIP peptide (Xip251-270) binding; test: small-molecule binders of XIP peptide, primary screen, biochemical, small-molecule microarray, fluorescence 635/667 nm, 0.1 µg/mL protein (AID 1182); settings: fluorescent protein binding, 635 nm, higher = more signal, called active from +8 up or from −8 down
XIP peptide (Xip251-270) = test: small-molecule binders of XIP peptide, primary screen, biochemical, small-molecule microarray, fluorescence 635/667 nm, 0.5 µg/mL protein (AID 1183); settings: small-molecule microarray binding, fluorescence 635 nm; higher = more signal
[2] = Plasmodium falciparum growth inhibition, primary screen, strain 3D7, DAPI fluorescence, 100 nL (AID 1184);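 note: parasites grown inside human red blood cells in medium with human serum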; settings: P. falciparum 3D7 growth, 3 d, higher = more signal
[3] = target: Homeobox protein Hox-A13 (Mus musculus) (UniProt Q62424); test: inhibitors of HoxA13-DNA binding, primary screen, biochemical, fluorescence polarization, labeled oligonucleotide (AID 1185); settings: 15 min, higher = more signal, called active from +8 up or from −8 down
Sequence of Homeobox protein Hox-A13 (Mus musculus) (Q62424 whole entry, looked up): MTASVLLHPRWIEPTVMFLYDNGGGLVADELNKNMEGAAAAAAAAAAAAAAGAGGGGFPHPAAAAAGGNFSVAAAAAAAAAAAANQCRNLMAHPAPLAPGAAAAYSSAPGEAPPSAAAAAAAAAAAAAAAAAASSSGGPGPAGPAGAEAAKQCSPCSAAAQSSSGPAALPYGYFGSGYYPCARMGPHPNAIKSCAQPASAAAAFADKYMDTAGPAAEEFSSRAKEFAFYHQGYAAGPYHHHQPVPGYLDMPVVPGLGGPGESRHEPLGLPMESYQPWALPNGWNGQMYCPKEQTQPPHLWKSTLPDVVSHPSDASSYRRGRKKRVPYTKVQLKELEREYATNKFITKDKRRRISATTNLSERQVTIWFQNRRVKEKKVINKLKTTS

SMILES	composite z-score [1]	composite z-score (XIP peptide (Xip251-270))	z-score [2]	z-score [3]
COC(=O)NCC=Cc1nc(CCCO)co1	-0.755 (inactive)	0.432	0.316	-2.8 (inactive)
CCCNC(=O)OC[C@H]1O[C@H](CCON=C(C)C)C=C[C@@H]1Oc1ccc(OC)cc1	0.771 (inactive)	0.219	1.07	0.928 (inactive)
CCOC(=O)[C@H](Cc1ccccc1)NC(=O)CCC1CC(OC(=O)NCCc2ccc(F)cc2)CC2(CCCC(COC(=O)NCC3CCCCC3)O2)O1 (stereo partly drawn)	0.233 (inactive)	0.605	-1.82	-2.33 (inactive)
CO[C@@H]1COC(=O)[C@@H](C)COC(=O)[C@@H](C)NC(=O)CC=C[C@@H]1C	0.0875 (inactive)	0.304	-1.52	-0.701 (inactive)
CCOC(=O)CCN1C(=O)[C@H]2[C@H]3[C@H](O)[C@H](O)CC(=NOCc4ccccc4)[C@H]3CC[C@H]2C1=O	-0.207 (inactive)	-0.0274	0.172	0.313 (inactive)
CC(=O)OC[C@H]1O[C@H](CCON=C2[C@H]3CCn4c(=O)n(-c5ccccc5)c(=O)n4[C@H]3[C@H](O)[C@@H]3O[C@H]23)C=C[C@@H]1OC(C)=O	0.149 (inactive)	-0.325	-0.374	-1.83 (inactive)
COC(=O)[C@H](C)NC(=O)CCC1CC(OC(=O)NCCc2ccc(F)cc2)CC2(CCCC(COC(=O)NCc3cccc(C(F)(F)F)c3)O2)O1 (stereo partly drawn)	0.64 (inactive)	0.517	-0.506	-6.12 (inactive)
CCOC(=O)[C@H](Cc1ccccc1)NC(=O)CCC1CC(OC(=O)NCCc2ccc(F)cc2)CC2(CCCC(COC(=O)NCc3ccccc3)O2)O1 (stereo partly drawn)	0.501 (inactive)	0.283	-1.64	-2.25 (inactive)
O=C1OCCC=C1C(O)CCc1ccccc1 (stereo not drawn)	0.321 (inactive)	0.716	-0.542	-0.295 (inactive)
CO[C@H]1COC(=O)CC=C[C@H](C)[C@@H](OC)COC(=O)[C@H](C)COC(=O)CC=C[C@@H]1C	0.163 (inactive)	-0.337	0.916	0.296 (inactive)
C[n+]1ccc(-c2ccc(CO)cc2)cc1	0.725 (inactive)	-0.227	1.09	-2.76 (inactive)
CON=CC[C@@H]1C=C[C@H](OC(C)=O)[C@@H](COC(C)=O)O1	0.726 (inactive)	0.763	1.2	0.463 (inactive)
CC=CC1=C(CO)C(=O)[C@@H]2O[C@@H]2C1=O	3.73 (inactive)	0.736	0.908	-3.53 (inactive)
COC(=O)[C@H](C)NC(=O)CCC1CC(OC(=O)NCc2ccc3c(c2)OCO3)CC2(CCCC(COC(=O)NCC3CCCCC3)O2)O1 (stereo partly drawn)	0.655 (inactive)	0.555	-1.87	-4.19 (inactive)
C[C@H](ON=C1[C@H]2CCn3c(=O)n(-c4ccccc4)c(=O)n3[C@H]2[C@H](O)[C@@H]2O[C@H]12)c1cn([C@H](CO)Cc2ccccc2)nn1	2.76 (inactive)	0.238	0.0242	-3.02 (inactive)
CC(C)(C)N1C(=O)[C@H]2[C@H]3[C@H](O)C=CC(=O)[C@@H]3CC[C@H]2C1=O	0.127 (inactive)	0.16	-0.0484	0.14 (inactive)
CCc1cc2c(nc1CC)CCN(CCC(C)=NO[C@H](C)c1cn([C@@H]3COC[C@H]3O)nn1)C2	-0.171 (inactive)	-0.0063	0.653	-1.7 (inactive)
CCOC(=O)[C@H](Cc1ccccc1)NC(=O)CCC1CC(OC(=O)NCc2cccc3ccccc23)CC2(CCCC(COC(=O)NCC(c3ccccc3)c3ccccc3)O2)O1 (stereo partly drawn)	0.2 (inactive)	0.366	-1.83	-4.93 (inactive)
O=C(C=Cc1ccc2c(c1)OCO2)c1ccc(F)cc1	-0.158 (inactive)	0.629	-0.533	0.526 (inactive)
CCOC(=O)[C@H](Cc1ccccc1)NC(=O)CCC1CC(OC(=O)NCc2cccc3ccccc23)CC2(CCCC(COC(=O)NCc3cccc(C(F)(F)F)c3)O2)O1 (stereo partly drawn)	0.418 (inactive)	0.335	-1.39	-4.31 (inactive)
C=Cc1ccc([C@H]2N[C@H](C(=O)O)CC[C@@H]2C)cc1	-0.132 (inactive)	-0.0045	2.18	-0.69 (inactive)
CO[C@H]1COC(=O)CC=C[C@@H](C)[C@H](OC)COC(=O)[C@@H]2CCCN2C(=O)CC=C[C@@H]1C	0.832 (inactive)	0.678	0.095	-0.438 (inactive)
